Here are results for 59 molecules from PubChem BioAssay AID485344 (National Center for Advancing Translational Sciences (NCATS), 2010).

Out of some 340,000 compounds screened, about 6,900 (2%) were called active. The sample holds actives, similar compounds and a random draw of the others, so the mix is not that of the screen. No stated cut-off is given here; in the data, active means inhibition above about 30%; inactive means below that, where a call was filed.

In the experiment the target is D(2) dopamine receptor (Homo sapiens) (UniProt P14416). Kind of experiment: HTS Assay for Allosteric Antagonists of the Human D2 Dopamine Receptor: Primary Screen for Antagonists. Further: 0% is about no effect. The conditions noted are these: HEK293 TREx D2 cells, calcium flux, dopamine EC80; at 10 µM; active compounds read high. In outline: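 Inhibition of EC80 dopamine-driven calcium flux, recorded kinetically, defines activity here; cells are a tetracycline-induced HEK293 T-REx line expressing force-coupled D2.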
D(2) dopamine receptor (Homo sapiens), sequence (P14416 whole entry, looked up): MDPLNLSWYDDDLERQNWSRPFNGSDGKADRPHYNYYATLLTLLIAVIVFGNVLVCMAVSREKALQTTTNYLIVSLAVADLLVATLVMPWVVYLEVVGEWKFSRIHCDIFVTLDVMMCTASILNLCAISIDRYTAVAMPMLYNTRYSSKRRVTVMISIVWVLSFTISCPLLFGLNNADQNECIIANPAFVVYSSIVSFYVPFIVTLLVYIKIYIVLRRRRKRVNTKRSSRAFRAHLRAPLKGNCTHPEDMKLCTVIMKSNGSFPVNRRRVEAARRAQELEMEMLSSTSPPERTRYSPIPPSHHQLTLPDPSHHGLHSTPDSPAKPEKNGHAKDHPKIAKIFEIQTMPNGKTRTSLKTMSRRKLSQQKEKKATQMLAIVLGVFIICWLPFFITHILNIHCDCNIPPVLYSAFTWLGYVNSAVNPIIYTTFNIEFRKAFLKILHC
The term inhibition denotes the drop in the measured response relative to a control, in per cent. Take `Cc1ccsc1C(=O)NCCc1ccco1`: the inhibition is 11.7% (inactive).
The same measure for `CCOC(=O)CNc1nc(Cl)nc(Nc2ccccc2)n1`: 6.97% (inactive).
On to `COc1ccc(C2CC(c3cccs3)=NN2C(=O)CSc2nncs2)cc1OC` (centres undefined), for which the inhibition was -4.05% (inactive).
As for `COc1ccc(-c2nc(CN3CCN(c4ncccn4)CC3)c(C)o2)cc1C`, the inhibition is 0.804% (inactive).
Consider `COc1ccc(CNC(=O)COC(=O)c2c(C)nn(-c3ccccc3)c2C)cc1OC`, for which the inhibition was 5.14% (inactive).
Turning to `NC(=O)c1ccsc1NC(=O)COC(=O)COc1ccc(C=O)cc1`, the inhibition is 0.0079% (inactive).
On to `CC(C)CN(C(=O)c1ccc2c(c1)OCO2)C1CCS(=O)(=O)C1` (centres undefined), for which the inhibition is -6.59% (inactive).
With `O=S(=O)(c1ccc(OCC(O)CN2CCN(c3ccccc3Cl)CC2)cc1)N1CCOCC1` (centres undefined), the inhibition is -9.57% (inactive).
For the molecule `COc1ccc(NC(=O)c2sc(N)nc2-c2ccccc2)cc1`, the inhibition is -6.34% (inactive).
In the case of `COC(=O)C1=C(C)NC2=C(C(=O)c3ccccc32)C1c1ccc(-c2ccc(C(=O)O)cc2)o1` (centres undefined), the inhibition was 54.8% (active).
In the case of `CC(=O)N1c2ccc(S(=O)(=O)N(C)CC(=O)N(C)Cc3ccccc3)cc2CC1C` (centres undefined), the inhibition is 36.2% (active).
The same measure for `c1ccc2cc3[nH]c(CN4CCCCC4)nc3cc2c1`: 58.4% (active).
`CCc1ccccc1NC(=S)N(CCN1CCCCCC1)Cc1ccco1`: the inhibition was -0.524% (inactive).
With `O=C(CCNC(=O)c1ccccc1)Nc1nc2ccccc2s1`, the inhibition is 9.78% (inactive).
As for `O=c1nc2s/c(=C\c3ccco3)c(=O)n2nc1Cc1ccccc1`, the inhibition was -1.5% (inactive).
As to `O=C(Nn1cnc2ccccc2c1=O)c1ccc([N+](=O)[O-])cc1Cl`, the inhibition is -1.86% (inactive).
Regarding `O=C(NC1CCCC1)c1cc(-c2ccccc2)on1`, the inhibition was 37.6% (active).
With `CC(=O)c1cc(CN2CCC(C(=O)Nc3cccc(-c4cscn4)c3)CC2)cs1`, the inhibition was 10.7% (inactive).
For the molecule `CC(=O)c1ccc(OCCCC(=O)Nc2ccc(C)c(S(=O)(=O)N3CCOCC3)c2)cc1`, the inhibition was 6.79% (inactive).
Turning to `CC1CCCCC1NC(=O)CO/N=C/c1ccc(OC(F)F)cc1` (centres undefined), the inhibition was 34.1% (active).
With `CN1CCN(Cc2nc3cc(NC(=O)COc4ccc([N+](=O)[O-])cc4)ccc3n2C)CC1`, the inhibition was -8.44% (inactive).
Regarding `O=C(COc1ccccc1Cl)N1N=C(c2cccs2)CC1c1ccco1` (centres undefined), the inhibition was 5.49% (inactive).
Consider `COc1ccccc1/C=C/CN1CCC(CO)(Cc2ccccc2)CC1`, for which the inhibition was 53.2% (active).
As for `N#Cc1ccc(C(=O)OCC(=O)NC(=O)NC2CCCCC2)cc1`, the inhibition was -34.5% (inactive).
Turning to `COC(=O)CCC(=O)N1CCCC(CO)(Cc2ccccc2)C1` (centres undefined), the inhibition is 3.17% (inactive).
`CC(O)c1nc2c(c(=O)n(C)c(=O)n2C)n1C` (centres undefined): the inhibition was 0.261% (inactive).
Regarding `C=CCC(NC(=O)Cc1ccccc1)C(=O)NCCC` (centres undefined), the inhibition was 1.08% (inactive).
The same measure for `COCCN(CCOC)C(=S)Nc1ccccc1Cl`: 3.22% (inactive); for `CCOC(=O)c1c(C)[nH]c(C)c1C(=O)CSc1nc(N)cc(N)n1`: 49.1% (active); for `CC1CC(C)CN(C/C=C/c2ccccc2[N+](=O)[O-])C1` (centres undefined): 7.28% (inactive).
On to `Cc1ccc(/C=C/C(=O)OCC(=O)Nc2cccnc2Cl)cc1`, for which the inhibition was 13% (inactive).
In the case of `CN(C)CCN(C(=O)CN1C(=O)c2ccccc2C1=O)c1nc2cc3c(cc2s1)OCCO3`, the inhibition was 12.4% (inactive).
Take `CNC(=O)NC(=O)C(C)N1CCN(C/C=C/c2ccccc2)CC1` (centres undefined): the inhibition is 33.5% (active).
For the molecule `CC(C)(C)SCCNC(=O)c1cccc([N+](=O)[O-])c1`, the inhibition is 7.44% (inactive).
With `CCc1ccc(NC(=O)Cn2ncn3c(cc4ccccc43)c2=O)cc1`, the inhibition is 12.2% (inactive).
The same measure for `O=C(CCC1CCCN(C(=O)Cc2ccc(F)cc2)C1)N1CCN(c2ccccn2)CC1` (centres undefined): -9.86% (inactive).
For `COc1ccc(CNC(=O)c2ccc(NS(=O)(=O)c3ccc4[nH]c(=O)[nH]c4c3)cc2)cc1OC`, the inhibition is -22.9% (inactive).
`CCOC(=O)C1CCN(C(=O)c2cccc(S(=O)(=O)N(CC)c3ccccc3)c2)CC1`: the inhibition is 14.5% (inactive).
On to `COc1ccc(NC(=O)C(=O)NCC(c2ccco2)N2CCc3ccccc3C2)cc1` (centres undefined), for which the inhibition was -3.07% (inactive).
The same measure for `Cn1c(CC(=O)NNC(=O)c2ccccc2F)nc2ccccc21`: -9.97% (inactive); for `CCN(CC)CCn1c2c(c(SCC(=O)Nc3ccc(C(C)C)cc3)nc1=O)CCC2`: 14.2% (inactive); for `CCCCN(C(=O)c1nn(C)c(=O)c2ccccc12)c1c(N)n(CCC)c(=O)[nH]c1=O`: -7.93% (inactive).
As to `O=C(NC(=O)c1ccccc1)Nc1ccccc1O`, the inhibition is 40% (active).
Turning to `COc1ccccc1C(=O)NCC(=O)OCC(=O)Nc1nnc(-c2ccccc2)o1`, the inhibition is 1.12% (inactive).
For the molecule `COc1ccc(N2CCN(C(C)=C3C(=O)c4ccccc4C3=O)CC2)cc1`, the inhibition is 14.9% (inactive).
Regarding `CCCc1nc2ccccc2c(C(=O)OCC(=O)c2ccc3c(c2)NC(=O)CO3)c1CC`, the inhibition is -8.13% (inactive).
On to `O=C(CN1C(=O)c2cccnc2Oc2ccc(Cl)cc21)NCCc1ccccc1`, for which the inhibition was 10.8% (inactive).
As for `CCC(C(=O)OCC(=O)Nc1c(Cl)cc(Cl)cc1Cl)c1ccccc1` (centres undefined), the inhibition was -3.7% (inactive).
`Cc1ccc(NC(=S)N(CCCN2CCCC2)Cc2cccn2Cc2ccc(Cl)cc2)cc1`: the inhibition was 3.46% (inactive).
Turning to `CCOC(=O)c1cc(C)nc(S(C)(=O)=O)c1C#N`, the inhibition is 5.94% (inactive).
In the case of `Cc1ccc2oc(=O)c3cnn(CC(=O)N(Cc4ccco4)C4CCCCC4)c3c2c1`, the inhibition was 32.4% (active).
For `Cc1ccc2[nH]c3c(c2c1)CN(C(=O)CN1CCN(c2ccccc2)CC1)CC3`, the inhibition is 4.69% (inactive).
Consider `COc1cc(C(=O)N(C)Cc2cccc(OC)c2OC)ccc1OCC(=O)Nc1cccc(C(F)(F)F)c1`, for which the inhibition is -10.9% (inactive).
For `O=C(Nc1ccccn1)C1CCN(S(=O)(=O)c2ccc3c(c2)OCCO3)CC1`, the inhibition was -2.31% (inactive).
For `O=C(c1ccco1)N1CCN(C(=O)c2ccc(COc3ccc(F)cc3)o2)CC1`, the inhibition was 1.11% (inactive).
In the case of `COc1cccc(-c2nn(C)c3sc(C(=O)N4CCN(c5ccccc5)CC4)cc23)c1`, the inhibition is -14.9% (inactive).
For `CCOC(=O)C1=C(c2ccccc2)O/C(=C(/C(=O)OC)C(F)(F)F)S1`, the inhibition was 39% (active).
As to `O=C(CN1C(=O)c2cccnc2Oc2ccc(Cl)cc21)Nc1ccc(F)cc1`, the inhibition was 32.7% (active).
For the molecule `COC(=O)CCNc1ccc2c(c1)OCCO2`, the inhibition is 0.987% (inactive).
